IL-1B inflam inh: blocks inflammasome-driven IL-1 beta release | THP-1 LPS/ATP IL-1B secretion, AlphaLISA, 16 h; hits give low values | activity change, % at 57.5 µM | 360,000 compounds, 4.7% hits | AID 743279; in the data active = activity change below about -50%; inconclusive = mostly about -30% to -49%
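THP-1 cells pretreated 1 hr with compounds (up to 57.5 uM final), then stimulated with LPS (250 ng/mL final) plus ATP (1.25 mM final); secreted IL-1B measured by AlphaLISA after 16 hr, decreased signal indicating inhibition.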
TDP1 inh: inhibitors of human tyrosyl-DNA phosphodiesterase TDP1. Q9NUW8. recombinant TDP1, AlphaScreen DNA substrate cleavage. Potency, µM (highest dose often 130 µM), without a hit: at the highest dose activity change, negative = inhibition, actives largely listed as inhibitors. 350,000 compounds, 0.28% hits. AID 485290; also: potency is read from the fitted curve at half-maximal effect; nearly all actives have a fitted effect of over 40% in size
Target sequence (Q9NUW8 whole entry, looked up): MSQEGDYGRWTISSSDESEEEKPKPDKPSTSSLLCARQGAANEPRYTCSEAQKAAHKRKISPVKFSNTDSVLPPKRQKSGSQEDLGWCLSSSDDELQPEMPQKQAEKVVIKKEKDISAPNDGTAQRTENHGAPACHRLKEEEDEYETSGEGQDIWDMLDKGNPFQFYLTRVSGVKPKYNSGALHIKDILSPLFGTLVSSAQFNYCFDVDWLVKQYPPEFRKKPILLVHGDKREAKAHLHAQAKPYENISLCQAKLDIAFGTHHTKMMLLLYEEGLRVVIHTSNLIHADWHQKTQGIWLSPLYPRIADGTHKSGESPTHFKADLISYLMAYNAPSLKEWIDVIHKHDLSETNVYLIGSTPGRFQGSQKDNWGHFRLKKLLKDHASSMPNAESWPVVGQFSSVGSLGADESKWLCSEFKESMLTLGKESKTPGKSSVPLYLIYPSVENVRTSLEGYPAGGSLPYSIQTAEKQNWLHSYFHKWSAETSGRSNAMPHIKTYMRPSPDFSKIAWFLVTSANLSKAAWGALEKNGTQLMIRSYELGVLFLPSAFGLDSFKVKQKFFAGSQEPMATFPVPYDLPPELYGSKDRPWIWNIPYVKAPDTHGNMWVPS
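AlphaScreen read-out: signal falls as enzyme removes the 3' tyrosine-FITC from a 5'-biotinylated DNA oligo (15 nM, 5 min, RT). Enzyme was E. coli-made recombinant Tdp1 at 1 nM, exposed to compound for 15 min beforehand; beads 10 ug/ml, 10 min.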
Six1-Eya2 blk: Six1/Eya2 interaction inhibition; activity change, % (concentration not given with the values); AlphaScreen GST-Six1/His-Eya2 binding, biochemical; hits give low values; AID 651725; 360,000 compounds, 0.56% hits; in the data active = activity change below about -65%; inconclusive = mostly about -30% to -63%
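Six1/Eya2 binding was read as AlphaScreen signal after compounds were pinned into GST-Six1 plus His-tagged Eya2 (5X stock 250/500 nM) in pH 8.0 Tris/NaCl/TCEP buffer, beads added, then incubated 1 h, 37 C, dark.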
DT40 TDP1 CPT: growth inhibition of DT40 Tdp1-/-;hTDP1 cells with camptothecin (screen for TDP1 inhibitors) | chicken DT40 Tdp1-/-;hTDP1 cells + 20 nM CPT, ATP luminescence, 48 h | Potency, µM (titrated, usually from 46.2 µM), for the others: at the highest dose activity change, negative = growth inhibition, hits mostly inhibitors | 420,000 compounds, 12% hits | AID 686979; also: potency is read from the fitted curve at half-maximal effect; nearly all actives have a fitted effect of over 55% in size
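Cell growth measured by CellTiter-Glo luminescence after a minimum 48 h, 37 C compound exposure with 20 nM CPT in Tdp1-knockout DT40 cells stably expressing hTDP1, seeded 400/well; qHTS titration format.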
TDP1 cell noCPT: qHTS for Inhibitors of human tyrosyl-DNA phosphodiesterase 1 (TDP1): qHTS in cells in absence of CPT. DT40 Tdp1-/- hTDP1 cells, no CPT, ATP luminescence, 48 h. Potency, µM (series often up to 46.2 µM), without a hit: top-dose activity change, negative = growth inhibition, most hits filed as inhibitors. 420,000 compounds, 15% hits; also: potency is read from the fitted curve at half-maximal effect; nearly all actives have a fitted effect of over 55% in size
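Luminescent ATP content (CellTiter-Glo) served as the growth readout. Knockout chicken DT40 cells expressing human TDP1 were exposed to compounds without camptothecin for a minimum 48 hr at 37 °C.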
CtBP-E1A inh: blocks the CtBP interaction with E1A | AlphaScreen GST-E1A/His-CtBP binding, 1536-well; hits give low values | activity change, % (concentration not given with the values) | 340,000 compounds, 0.49% hits; in the data active = activity change below about -65%; inconclusive = mostly about -30% to -63%
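AlphaScreen with 125 nM GST-E1A and 125 nM His-CtBP (5X stocks) in Tris pH 8.0, 300 mM NaCl, BSA, Tween 20, TCEP. Compounds preincubated 2 h at 37 deg C, then glutathione donor/nickel acceptor beads added for 1 h at 37 deg C in dark.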
Numbers without * were called inactive; i = inactive; u = inconclusive; x = not tested or not shown; [ ] = another dose, or the depositor's remark. Hits are enriched below; roughly 18% of the tested compounds scored in any of these assays. Unless noted, calls follow the shape of the dose curve; as a rule, active = well fitted curve in the direction sought with a large enough effect; inconclusive = small, poorly fitted or top-dose-only effect, or another doubt; inactive = no such curve, though single readings can be large; an effect the other way counts as inactive or inconclusive. % is scaled to controls: 0 for no effect and ±100 for the full control effect.

SMILES	IL-1B inflam inh	TDP1 inh	Six1-Eya2 blk	DT40 TDP1 CPT	TDP1 cell noCPT	CtBP-E1A inh
Cc1ccc(S(=O)(=O)N2CCN(C(=O)CN3C(=O)NC4(CCOc5ccccc54)C3=O)CC2)cc1 (stereo not given)	9.6	2.3%	-0.4	-22.1%	-0.2%	5.7
Cc1nn(Cc2c(Cl)cccc2Cl)c(C)c1C(=O)NCc1ccc(C)n1C	-8.7	4.2%	1.3	u	-26.7%	-6.9
CN(C)c1ccc(NC(=O)Cn2cc(S(=O)(=O)Cc3ccccc3Cl)c3ccccc32)cc1	x	3.7%	x	u	8.2µM*	x
C#CCNS(=O)(=O)c1ccc(F)cc1Br	-2.6	x	3.5	6.7%	14.3%	-0.1
CC(C)(C)OC(=O)N1CCC[C@@H]1C(=O)N1CCC[C@@H]1C(=O)NCc1ccccc1Cl	19.9	x	-3.8	-19.2%	-26.2%	6.4
CCc1cccc(C)c1Nc1c(-c2ccc(N(C)C)cc2)nc2cnccn12	x	14.7%	x	u	23.1µM*	x
COc1ccc(CNCCc2ccc(Cl)cc2)cc1OCc1ccccc1	-96.2*	-2.6%	-15.9	6.51µM*	4.61µM*	25.6
C[C@]12c3[nH]c4ccc(Cl)cc4c3CCN1C(=O)[C@@H](CC(=O)NCC13CC4CC(CC(C4)C1)C3)C[C@@H]2C(=O)N1CCOCC1	u	3.2%[56.1 µM]	-5.5	10.3µM*	13µM*	-14.5
O=C(NCc1ccccc1)C(c1cccc2ccccc12)n1c(=O)c(-c2ccccc2)nc2ccccc21 (stereo not given)	-4.0	x	14.6	13µM*	u	-7.0
CCOc1ccc(C(=O)Nc2ccc(NC(=O)c3ccccc3)c(C)c2)cc1[N+](=O)[O-]	-4.8	-1.9%	8.4	-5.6%	u	5.7
Cn1c(SCC(=O)c2ccccc2)nnc1-c1ccccn1	-9.4	2.8%	-15.0	1.7%	-16.1%	-0.2
COC(=O)C1CCN(C(=O)c2ccc(Cl)c(S(=O)(=O)NCc3cccnc3)c2)CC1	-5.9	7.3%	4.4	-5.3%	-25.9%	1.4
COc1ccc(N(CC(=O)Nc2ccc3c(c2)OCO3)S(=O)(=O)c2ccccc2)cc1OC	8.5	-4.3%	-0.2	u	u	-0.4
CCCOc1ccc(C2C(=O)N(C3CCCCCC3)CC(=O)N2Cc2ccccc2OC)cc1OC (stereo not given)	x	2.6%	x	25.9µM*	16.4µM*	x
Cn1c(/C(C#N)=C/C2CC=CCC2)nc2ccccc21 (stereo not given)	-96.2*	0.0%	1.5	u	u	5.0
Cc1cc(C)cc(NC(=O)c2ccc([N+](=O)[O-])o2)c1	-96.1*	0.0%	-24.9	7.31µM*	6.51µM*	-28.4
CCOc1ccc(C2C(=O)N(C3CCCCC3)CC(=O)N2Cc2ccc(F)cc2)cc1OC (stereo not given)	x	13.0%	x	u	-22.8%	x
O=C(Cc1ccc(Br)cc1)NCCCn1ccnc1	13.6	x	-16.0	23.6%	3.8%	-2.6
Cc1cccc2cc(CN(Cc3cccnc3)C(=S)NCCCN(C)C)c(=O)[nH]c12	-6.7	2.8%	-3.1	13µM*	u	-1.7
O=C(CSc1nnc(C2CC2)n1-c1ccccc1)NCCN1C(=O)CSC1=O	-2.9	-1.8%	-1.0	10.1%	-2.9%	-8.9
COc1ccc(-c2cc(-c3ccc(F)cc3)nc3c2COc2ccc(F)cc2-3)cc1	x	3.2%	x	u	u	x
COc1cc2[nH]c(=O)n(CCC(=O)N3CCN(c4cccc(C)c4C)CC3)c(=O)c2cc1OC	33.6	2.0%	4.0	23.1µM*	u	-1.1
Oc1ccc(C=NNC(=S)Nc2ccccc2)nc1	96.6	x	-96.7*	5.17µM*	5.17µM*	-76.5*
